# Screening results (PubChem)
# Shown is part of a subset that was picked to be rich in hits.
# PD-1 reverse act: reversal of PD-1 mediated T-cell inhibition. activation, % (no concentration beside the values). 29,000 tested, under 10 active. primary human CD4 T cells, PD-L1 beads, CellTiter-Glo 96 h. AID 2316; call rule not given here
# NOMO-1 viab: STK33 inhibitor candidate reducing NOMO-1 cell viability. NOMO-1 AML viability, CellTiter-Glo luminescence, 72 h. inhibition, % (test concentration not listed). 7.5% of 37,000 active; in the data active = inhibition above about 80%; inconclusive = no clear call, values can overlap the other calls
# U2OS ROS induce: cancer cell ROS induction; ROS induction (% of piperlongumine), % at 10 µM; U2OS ROS induction, H2DCF-DA fluorescence; 2% of 46,000 active; in the data active = ROS induction above about 79%, passing the limit was not always enough; inconclusive = no clear call, values can overlap the other calls
# A number is an active result; 0 = inactive; ? = inconclusive; - = no result given.
SMILES,PD-1 reverse act,NOMO-1 viab,U2OS ROS induce
C[C@@H]1CN([C@H](C)CO)C(=O)Cc2cc(NC(=O)C3CCCCC3)ccc2O[C@H]1CN(C)Cc1ccc(Oc2ccccc2)cc1,-,81,0
CC1CCc2c(C(=O)O)csc2C1 (centres undefined),-,-,0
COC(=O)COc1cccc(NC(=O)c2ccc(Cl)c(Cl)c2)c1,0,108.4,0
COc1cccc(-c2nnc(-c3ccccc3)o2)c1,-,-,0
Cc1cc(-n2c(=S)sc3c(=O)n(-c4ccc(F)cc4)c(SCC#N)nc32)ccc1Cl,-,-,0
COc1cccc(NC(=O)CNC(=O)c2cccs2)c1,0,0,0
C[C@H]1CN([C@@H](C)CO)C(=O)Cc2cc(NC(=O)NC3CCCCC3)ccc2O[C@@H]1CN(C)Cc1ccncc1,0,0,0
C[C@H]1CN([C@@H](C)CO)C(=O)c2cccc(NC(=O)c3nc4ccccc4s3)c2O[C@H]1CN(C)Cc1ccc(C(F)(F)F)cc1,0,0,0
O=C(NC1CC1)c1n[nH]c(=O)c2ccccc12,-,-,0
CC(C)CCNC(=O)c1cc(-c2ccccn2)nc2ccccc12,-,-,0
Cc1ccc(NC(=O)CSc2nc3c(c(=O)n2Cc2ccccc2)SCC3)cc1,-,-,0
C=CCNC(=O)[C@@H]1[C@H]2C(=O)O[C@H](c3ccccc3)[C@H](c3ccccc3)N2[C@H](c2ccccc2OCCO)[C@@]12C(=O)N(C(=O)OCCOC)c1ccc(C#CCCO)cc12,-,-,0
CCOC(=O)c1nn(-c2ccccc2)c(C#N)c1NC(=O)c1nn(CC)cc1Br,0,115,166
Cc1ccc(S(=O)(=O)N2CCN(S(=O)(=O)c3ccc(C)cc3)C2)cc1,-,-,0
C/C1=C/[C@H]2OC(=O)[C@@H](C)[C@@H]2[C@H](O)C/C(CO)=C\CC1,-,-,0
C[C@@H]1CN([C@@H](C)CO)C(=O)c2cccc(NC(=O)Nc3ccc(F)cc3)c2O[C@@H]1CN(C)S(C)(=O)=O,0,0,89.9
C[C@H]1CN([C@@H](C)CO)C(=O)c2cccc(NC(=O)Nc3ccc(C(F)(F)F)cc3)c2O[C@H]1CN(C)Cc1ccc(C(F)(F)F)cc1,0,114,0
Cc1ccnc(SCC(=O)c2ccc([N+](=O)[O-])cc2)n1,0,0,0
C[C@H](CO)N1C[C@H](C)[C@H](CN(C)Cc2ccc(Oc3ccccc3)cc2)Oc2ccc(NC(=O)CCCCCC(=O)Nc3ccccc3N)cc2CC1=O,0,140,0
Cn1c(Sc2cnn(-c3ccccc3)c(=O)c2Br)nnc1-c1ccccc1,-,-,0
C[C@@H]1CN([C@H](C)CO)C(=O)c2cccc(NC(=O)Nc3ccc(C(F)(F)F)cc3)c2O[C@H]1CN(C)Cc1ccc(C(F)(F)F)cc1,0,?,0
NC(=O)C(Cc1ccccc1)NS(=O)(=O)c1ccc2oc3ccccc3c2c1 (centres undefined),0,0,165
COc1ccc(NC(=O)Nc2cccc3c2O[C@H](CN(C)Cc2ccccc2)[C@@H](C)CN([C@H](C)CO)C3=O)cc1,0,0,0
Cc1cc(C(=O)Nc2cccc3c2O[C@H](CN(C)Cc2ccc(-c4ccccc4)cc2)[C@@H](C)CN([C@H](C)CO)C3=O)n(C)n1,0,89,196
CCN1C(=O)c2ccccc2Sc2ccc(C(=O)NCc3ccccc3)cc21,-,-,0
SMILES,PD-1 reverse act,NOMO-1 viab,U2OS ROS induce
c1ccc(CN=C2SC(=Nc3ccccc3)C3=C2CCCC3)cc1,-,-,0
O=C(CSCc1c(Cl)cccc1Cl)Nc1cccnc1,0,0,0
COC(=O)CSc1nnc(-c2sc3ccccc3c2Cl)n1-c1ccccc1,0,0,0
COc1cccc2cc(C(=O)CC3(O)C(=O)N(Cc4ccccc4)c4ccc(Br)cc43)c(=O)oc12 (centres undefined),0,127,?
Cn1c(SCc2ccc(F)cc2)nc2ccc(C(=O)NCCc3ccc(Cl)cc3)cc21,-,-,0
COC(=O)C(CC#Cc1ccc2c(c1)[C@]1(C(=O)N2)[C@H](C(=O)N2CCc3cc(OC)c(OC)cc3C2)[C@H]2C(=O)O[C@H](c3ccccc3)[C@H](c3ccccc3)N2[C@@H]1c1ccc(O)cc1)C(=O)OC,-,-,0
CS(=O)(=O)N(CC(=O)Nc1cccc(C(F)(F)F)c1)c1cc(Cl)c(Cl)cc1Cl,0,140,0
O=c1cc(CSc2ccccn2)c2ccc(O)cc2o1,0,0,0
Cc1cccc(Oc2coc3cc(OC(=O)c4ccc(F)cc4)ccc3c2=O)c1,-,-,0
Cc1ccc2c(c1)c1nnc(SCCN3CCOCC3)nc1n2Cc1ccccc1,0,0,113
O=C(Oc1ccc(-c2ccccc2)cc1)c1cccs1,0,0,0
C[C@@H]1CC(=O)c2c(ccc3c2C(=O)c2cccc(O)c2C3=O)C1,0,0,0
CN(C)S(=O)(=O)c1ccc(C(=O)Nc2nc3c(s2)CCc2ccccc2-3)cc1,0,113,0
C[C@@H]1CN([C@H](C)CO)C(=O)c2cccc(NC(=O)Nc3ccc(C(F)(F)F)cc3)c2O[C@@H]1CN(C)Cc1ccc(C(F)(F)F)cc1,0,111,0
COc1ccc2c(Sc3ccc(Cl)cc3)c(C(=O)NCCCN3CCN(C)CC3)[nH]c2c1,-,-,0
CC(=C1C(=O)c2ccccc2C1=O)N1CCC(Cc2ccccc2)CC1,-,-,0
Cc1ccc2nc(SCc3c(C)c(C)cc(C)c3C)[nH]c2c1,-,-,0
Cc1nc2c([nH]1)C(c1ccc(C(C)C)cc1)C(C#N)=C(N)O2 (centres undefined),0,0,0
COc1ccc(C[C@H](N)C(=O)N[C@@H]2[C@@H](CO)OC(n3cnc4c(N(C)C)ncnc43)[C@@H]2O)cc1 (some centres undefined),-,108,0
N#Cc1c2c(c(NCCN3CCCCC3)n3c1nc1ccccc13)CCC2,-,-,0
N#CC1CN(CCc2ccccc2)CN(CCc2ccccc2)C1,0,111,0
C[C@H](CO)N1C[C@H](C)[C@@H](CN(C)Cc2ccc(C(=O)Nc3ccccc3N)cc2)Oc2ccc(NC(=O)Nc3ccc(F)cc3)cc2C1=O,0,0,0
CC1C(=O)ON(c2ccccc2)C(=O)N1C (centres undefined),-,-,0
Oc1c(C(Nc2cccc(Cl)c2)c2cccnc2)ccc2cccnc12 (centres undefined),0,115,0
